Laboratory results from PubChem BioAssay (NCI).
Several values for one entry are separate records, joined by “and”; a condition that tells them apart may be missing. Identical values can stand only once. Compounds without any hit were thinned out: in the full panel of roughly 83,000, 20% have a hit.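 Testing used 96-well plates and a 48-hour single-concentration exposure. Example: -40 means 40% of the starting cells died.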 Activity calls are given as the source filed them. The calls were made as follows: active = growth percent below 10; inactive = the rest.

test system: HL-60(TB) leukemia; experiment: NCI-60 one-dose screen, 48 h (100 = growth as untreated, 0 = no growth, -100 = all killed); details: 10 µM unless noted

Row | SMILES | growth
1 | O=P(O)(O)OC1C(OP(=O)(O)O)C(OP(=O)(O)O)C(OP(=O)(O)O)C(OP(=O)(O)O)C1OP(=O)(O)O.[Cu+2] (stereo not given) | 92.6% (inactive)
2 | C#Cc1cccc(Nc2ncnc3ccc(-c4cncc(NS(C)(=O)=O)c4)cc23)c1 | 4% (active)
3 | NS(=O)(=O)c1ccc(-n2nc(-c3ccc(Br)cc3)ccc2=O)cc1 | 88.5% [100 µM] (inactive)
4 | O=c1oc2c(cnc3ccccc32)cc1-c1ccsc1 | 96.7% (inactive)
5 | CCC(=O)Oc1ccc(-c2ccccc2)cc1Br | 96.5% (inactive)
6 | Oc1c(Cl)cc(Cl)c2ccc(Cn3cc(-c4cc(C(F)(F)F)cc(C(F)(F)F)c4)nn3)nc12 | -13.7% (active)
7 | C#CCOc1ccc2ncnc(Nc3ccc(NC(=O)CCl)cc3)c2c1 | -57.5% (active)
8 | O=[N+]([O-])c1ccccc1N(S(=O)(=O)c1ccccc1)S(=O)(=O)c1ccccc1 | 5.52% (active) and 108% (inactive)
9 | CCN1C(=O)/C(=c2\sc3n(c2=O)C2C(NN=3)N(CC)C(=S)N2CC)c2ccccc21 (stereo not given) | 87.4% (inactive)
10 | CC(=O)Nc1ccc(S(=O)(=O)N2C(=O)CCC2C(=O)Nc2ccccc2)cc1 (stereo not given) | 25.1% (inactive)
11 | COc1cc(-c2cc(=O)oc3cc(O)ccc23)cc(OC)c1OC | 86.3% (inactive)
12 | CCOc1cc2ncc(C#N)c(Nc3ccc(F)c(Cl)c3)c2cc1NC(=O)CC1CCSS1 (stereo not given) | -33.9% (active)
13 | Cc1ccccc1N=C(c1ccccc1)C1C(=O)c2ccccc2C1=O | 78.5% (inactive)
14 | CN(C)C/C=C/C(=O)Nc1cc2c(Nc3ccc(F)c(Cl)c3)ncnc2cc1O[C@H]1CCOC1 | -44.7% (active)
15 | CCc1c(C(=O)N[C@@H]2c3cc(Cl)ccc3CC[C@@H]2O)[nH]c(C)c1C(C)=O | 103% (inactive)
16 | COc1ccc2c(c1)[n+](=O)c(/C=C/C(=O)c1cc(OC)c(OC)c(OC)c1)c(C)n2[O-] | -49.1% (active)
17 | COc1ccc2c(c1)C(=O)/C(=C/c1cccc(OCC(=O)c3ccccc3)c1)O2 | -80.5% (active)
18 | O=[N+]([O-])c1ccc(S(=O)(=O)N2CCN(C3=NS(=O)(=O)c4ccccc4N3c3ccccc3)CC2)cc1 | 96.7% (inactive)
19 | Cc1c2ccccc2c(C)c2c1ccc1ccccc12 | 69.9% (inactive)
20 | Cc1ccc2[nH]c(=O)cc(-n3nncc3Cn3c4ccccc4c4ccccc43)c2c1 | 107% (inactive)

Row | SMILES | growth
21 | CC(C)CNC(=O)c1ccccc1C(=O)NC1(C(=O)NCC(C)C)CCCC1 | 92.9% (inactive) and 97.4% (inactive)
22 | COc1ccc(-c2nc3sc(-c4ccccc4)c(-c4ccccc4)n3c2/C=C/C(=O)c2ccccn2)cc1 | 50.5% (inactive)
23 | COc1ccc(-c2nn(-c3cccc(NC(=O)c4ccc(Cl)c(Cl)c4)c3)cc2-c2ccncc2)cc1Cl | 89.1% (inactive)
24 | COc1cc(CNCCN2C(=O)c3ccc4c5c(ccc(c35)C2=O)C(=O)N(CCNCc2cc(OC)c(OC)c(OC)c2)C4=O)cc(OC)c1OC | -48.7% (active)
25 | Nc1cc(N)ncn1 | 47.3% (inactive)
26 | Cc1c(Cc2ccccc2)c(=O)oc2c(C)c(OCC(=O)n3nc(C#N)cc3N)ccc12 | 101% (inactive)
27 | CCOC(=O)C(C#N)=C1CCN(C)CC1 | 113% (inactive)
28 | O=C(/C(=C/c1ccc([N+](=O)[O-])cc1)SCc1ccc(F)cc1)c1ccc(Cl)cc1 | 64.2% (inactive)
29 | COC(=O)[C@]12CC[C@@H](C(/C=C/c3cccnc3)=N/O)[C@@H]1[C@H]1CC[C@@H]3[C@@]4(C)CC(=C/c5cccnc5)/C(=N/O)C(C)(C)[C@@H]4CC[C@@]3(C)[C@]1(C)CC2 | 2.86% (active)
30 | Cc1cccc(Cc2cnc(NC(=O)c3ccc4nnsc4c3)s2)c1 | 94.1% (inactive)
31 | CCCOc1cc2ccccc2cc1C(=O)Nc1nc(NC)c2c(ccc3nccc32)[nH]1 | -55.2% (active)
32 | Cc1cccc(/C=C\C(=O)c2ccc(Cl)cc2)c1 | 90.1% (inactive) and 61.3% (inactive)
33 | CCCC(=O)NC(c1ccc2c(c1)OCO2)c1ccc2cccnc2c1O (stereo not given) | -47.7% (active)
34 | N/N=C(\C(=N\N)c1ccccc1)c1ccccc1 | 84.7% (inactive)
35 | Oc1ccc(Cl)cc1Cc1cc(Cl)ccc1O | 33.8% (inactive)
36 | c1cc2[nH]ncc2cc1-c1nc2ccc3[nH]ncc3c2c2c1CCCC2 | -18.3% (active)
37 | O=C1NC(=S)NC(=O)C1=Cc1cccc(C=C2C(=O)NC(=S)NC2=O)c1 | 101% (inactive)
38 | O=C1CNC(c2ccccc2)C(c2ccccc2)N1 (stereo not given) | 106% (inactive)
39 | NS(=O)(=O)c1ccc(CCN2C(=O)C=CC2=O)cc1 | 99.6% (inactive)
40 | O=C(NO)c1ccc(Cn2c(=O)n(-c3ccccc3)c(=O)c3ccccc32)cc1 | 1.26% (active)
